We go through 6 compounds from PubChem BioAssay.

For assay [1], the system named is Human papillomavirus type 1a protein E7 (residues 44-93). As to the kind of experiment: small molecules binding HPV E7 44-93 – biochemical, small-molecule microarray, residues 44-93, 635 nm fluorescence, primary screen (AID 1108).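 Note: E7 fragment applied at 1 µg/mL in TBST for 1 h at 4 C; score combines spot fluorescence with its signal to noise ratio.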 The settings on record: fluorescence 635 nm, higher = more signal.
A short description of assay [2]: hepatitis C replication reporter changes, two-sided – Huh7 cells, luciferase reporter, HCV replication inhibitor project, primary screen (AID 1109).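 Note: huh7 hepatoma cells harbouring a luciferase neomycin HCV replicon reporter; luciferase luminescence as measure of HCV replicon replication; test concentration not given here.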 The following applies: Huh7 HCV replicon luciferase reporter, 48 h; higher = more signal.
For assay [3], the target named is Left-right determination factor 2 (Homo sapiens) (UniProt O00292). Nature of the assay: small molecules binding LEFTY2 protein – biochemical, small-molecule microarray, 635 nm fluorescence scan, primary screen (AID 1110). The settings on record: higher = more signal.
The target in assay [4] is Calmodulin-1 (Homo sapiens) (UniProt P0DP23). Nature of the assay: small molecules binding calmodulin-1 with EGTA – biochemical, small-molecule microarray, Cy5-labelled CALM1, profiling panel (AID 1111).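 Note: labelled calmodulin applied in Tris saline Tween buffer holding calcium plus EGTA and DTT.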 The settings on record: Cy5-CALM1 binding fluorescence, higher = more signal.
Assay [5] shares this target. Nature of the assay: small molecules binding Ca-loaded calmodulin-1 – biochemical, small-molecule microarray, Cy5-labelled CALM1, plus calcium, artefact control for SMM control-protein annotation, profiling panel (AID 1112).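 Note: score merges spot fluorescence with signal to noise from triplicate slides.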 The settings on record: Cy5-CALM1 binding fluorescence, higher = more signal.
Assay [6] in a line: probe aWnt5a binding to arrayed compounds – biochemical, biotinylated probe, 635/667 nm fluorescence, primary screen (AID 1113).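 Note: score merges 667 nm fluorescence intensity with signal-to-noise per printed feature.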 The settings on record: small-molecule microarray, higher = more signal.
A short description of assay [7]: probe aShh binding to arrayed compounds – biochemical, biotinylated probe, 635/667 nm fluorescence, primary screen (AID 1114).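 Note: probe is biotin-labelled aShh protein from a stem cell growth factor screen; measures binding of labelled protein to compounds printed on the slide; score merges feature fluorescence at 667 nm with signal-to-noise.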 The following applies: small-molecule microarray, higher = more signal.
Assay [8] is described as follows: probe aNog binding to arrayed compounds – biochemical, biotinylated probe, 635/667 nm fluorescence, primary screen (AID 1115).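 Note: probe is biotinylated aNog protein used at 0.15 µg/mL for 1 h at 4 C; z-score combines 667 nm fluorescence of each spot with its signal to noise.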 The following applies: small-molecule microarray, higher = more signal.
The target of assay [9] is Torsin-1A-interacting protein 1 (Homo sapiens) (UniProt Q5JTV8). As to the kind of experiment: compound microarray binding of lysate hLAP1 – cell lysate, small-molecule microarray, COS7 lysate, 635/667 nm fluorescence, primary screen (AID 1116). The settings on record: 635 nm fluorescence, higher = more signal.
For assay [10], the target named is Alpha-bungarotoxin (Bungarus multicinctus) (UniProt P60615). As to the kind of experiment: compounds binding labelled alpha-BTX control protein – biochemical, small-molecule microarray, Alexa647 label, 635/667 nm fluorescence, artefact control for SMM control protein annotation, profiling panel (AID 1117). The following applies: alpha-BTX-A647 binding fluorescence, higher = more signal.

Another assay has as its target Albumin (Bos taurus) (UniProt P02769). Nature of the assay: compounds binding labelled BSA control protein – biochemical, small-molecule microarray, Alexa647 label, 635/667 nm fluorescence, artefact control for SMM control protein annotation, profiling panel (AID 1118).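 Note: score merges 667 nm emission intensity and signal-to-noise per printed compound spot.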 The following applies: BSA-A647 binding, fluorescence 635 nm, higher = more signal.
Assay [11] is described as follows: probe aXIP binding to arrayed compounds – biochemical, NeuroSMM set, 635/667 nm fluorescence, primary screen (AID 1119).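 Note: probe is the protein aXip251-270 applied at 1 µg/mL to compound-printed slides; binding of probe to printed compounds measured as 667 nm fluorescence plus signal to noise.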 The following applies: small-molecule microarray, higher = more signal, called active from +8 up or from −8 down.
A short description of assay [12]: probe aNOTCH3 binding on compound microarray – biochemical, small-molecule microarray, 635/667 nm fluorescence, primary screen (AID 1120).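 Note: probe is a biotin-tagged antibody raised against NOTCH3 rather than NOTCH3 protein; score merges spot fluorescence near 667 nm with spot signal to noise.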 The settings on record: higher = more signal.
The nature of assay [13]: probe aNOTCH2 binding on compound microarray – biochemical, small-molecule microarray, 635/667 nm fluorescence, primary screen (AID 1121).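 Note: score merges feature fluorescence read at 667 nm with its signal to noise.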 The settings on record: higher = more signal.
The target of assay [14] is Carbonic anhydrase 2 (Homo sapiens) (UniProt P00918). As to the kind of experiment: compounds binding carbonic anhydrase 2 – biochemical, small-molecule microarray, Alexa647-labelled CAII, profiling panel (AID 1122). The settings on record: CAII-A647 binding fluorescence, higher = more signal.
The nature of assay [15]: COS7 lysate on small-molecule microarray, probe aHis, 635 nm (AID 1123).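 Note: z-score combines 667nm fluorescence intensity with signal-to-noise per printed compound spot.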 The settings on record: COS7 cell lysate, fluorescence, higher = more signal.
Assay [16] can be described thus: probe aLAP1 signal on lysate-treated microarray – cell lysate, small-molecule microarray, COS7 lysate, primary screen (AID 1124).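 Note: lysate comes from COS7 cells expressing LAP1 and is applied at 0.3 µg/mL; score merges spot fluorescence near 667 nm with signal-to-noise over triplicate slides.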 The settings on record: probe aLAP1, fluorescence, higher = more signal.
In the next assay the test system is Sam68 (KHDRBS1). As to the kind of experiment: compounds binding KHDRBS1 protein – biochemical, small-molecule microarray, 635 nm fluorescence, primary screen (AID 1125).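 Note: score merges 667 nm channel intensity with signal to noise over triplicate slides.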 The following applies: higher = more signal.
For assay [17], the system named is Chordin-like protein 2 (CHRDL2). As to the kind of experiment: compounds binding chordin-like 2 – biochemical, small-molecule microarray, 635 nm fluorescence, primary screen (AID 1126).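 Note: printed compound slides probed with Chrdl2 protein at 4 µg/mL for 1 h at 4 C; score merges 667 nm emission intensity with signal to noise over three replicate slides.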 The following applies: fluorescence 635 nm, higher = more signal.
The target in assay [18] is Concanavalin-A (Canavalia ensiformis) (UniProt P02866). Nature of the assay: compounds binding concanavalin A lectin – biochemical, small-molecule microarray, Alexa647 label, 635 nm, artefact control for SMM control protein annotation, primary screen (AID 1127).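 Note: z combines 667 nm emission intensity with signal-to-noise across three replicate slides.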 The following applies: ConA-A647 binding fluorescence, higher = more signal.

The source made the active and inactive calls.

Torsin-1A-interacting protein 1 (Homo sapiens), sequence (Q5JTV8 whole entry, looked up): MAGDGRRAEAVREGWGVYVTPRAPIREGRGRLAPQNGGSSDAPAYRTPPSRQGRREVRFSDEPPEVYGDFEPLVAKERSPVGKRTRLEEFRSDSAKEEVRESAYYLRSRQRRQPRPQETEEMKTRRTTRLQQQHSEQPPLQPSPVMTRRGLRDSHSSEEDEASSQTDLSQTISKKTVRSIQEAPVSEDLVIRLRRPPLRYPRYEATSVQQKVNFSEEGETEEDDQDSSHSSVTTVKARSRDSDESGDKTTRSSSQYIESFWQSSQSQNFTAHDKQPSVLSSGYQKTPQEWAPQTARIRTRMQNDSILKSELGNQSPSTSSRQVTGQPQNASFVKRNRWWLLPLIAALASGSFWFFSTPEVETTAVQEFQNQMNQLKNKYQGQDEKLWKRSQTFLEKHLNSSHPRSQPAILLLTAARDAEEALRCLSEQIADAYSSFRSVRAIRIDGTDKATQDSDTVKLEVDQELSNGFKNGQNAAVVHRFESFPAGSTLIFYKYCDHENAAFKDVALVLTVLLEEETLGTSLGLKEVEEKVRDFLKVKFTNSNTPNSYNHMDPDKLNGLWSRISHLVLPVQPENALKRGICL
Left-right determination factor 2 (Homo sapiens), sequence (O00292 whole entry, looked up): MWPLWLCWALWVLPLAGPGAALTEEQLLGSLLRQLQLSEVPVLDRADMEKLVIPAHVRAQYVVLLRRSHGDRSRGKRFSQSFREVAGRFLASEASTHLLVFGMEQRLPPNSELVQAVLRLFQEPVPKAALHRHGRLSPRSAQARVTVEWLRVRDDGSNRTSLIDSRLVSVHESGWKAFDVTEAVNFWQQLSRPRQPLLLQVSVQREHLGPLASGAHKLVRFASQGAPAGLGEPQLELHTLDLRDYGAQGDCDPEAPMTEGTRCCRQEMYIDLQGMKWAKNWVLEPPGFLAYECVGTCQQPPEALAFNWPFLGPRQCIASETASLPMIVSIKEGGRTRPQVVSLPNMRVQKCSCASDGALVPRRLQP
Albumin (Bos taurus), sequence (P02769 whole entry, looked up): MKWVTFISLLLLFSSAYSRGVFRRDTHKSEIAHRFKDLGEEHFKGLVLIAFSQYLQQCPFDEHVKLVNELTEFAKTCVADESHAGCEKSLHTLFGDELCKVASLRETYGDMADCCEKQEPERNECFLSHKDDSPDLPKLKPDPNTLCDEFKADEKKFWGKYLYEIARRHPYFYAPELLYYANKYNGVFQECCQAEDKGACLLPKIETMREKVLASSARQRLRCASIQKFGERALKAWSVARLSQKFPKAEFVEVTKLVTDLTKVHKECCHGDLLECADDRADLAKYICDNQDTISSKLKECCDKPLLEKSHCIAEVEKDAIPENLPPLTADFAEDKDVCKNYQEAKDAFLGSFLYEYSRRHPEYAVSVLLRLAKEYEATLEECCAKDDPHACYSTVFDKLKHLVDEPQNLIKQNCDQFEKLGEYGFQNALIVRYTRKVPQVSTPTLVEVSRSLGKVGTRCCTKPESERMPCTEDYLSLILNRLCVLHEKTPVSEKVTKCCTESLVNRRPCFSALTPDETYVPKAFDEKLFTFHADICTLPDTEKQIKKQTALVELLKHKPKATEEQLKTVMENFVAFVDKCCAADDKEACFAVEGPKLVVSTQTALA
Concanavalin-A (Canavalia ensiformis), sequence (P02866 whole entry, looked up): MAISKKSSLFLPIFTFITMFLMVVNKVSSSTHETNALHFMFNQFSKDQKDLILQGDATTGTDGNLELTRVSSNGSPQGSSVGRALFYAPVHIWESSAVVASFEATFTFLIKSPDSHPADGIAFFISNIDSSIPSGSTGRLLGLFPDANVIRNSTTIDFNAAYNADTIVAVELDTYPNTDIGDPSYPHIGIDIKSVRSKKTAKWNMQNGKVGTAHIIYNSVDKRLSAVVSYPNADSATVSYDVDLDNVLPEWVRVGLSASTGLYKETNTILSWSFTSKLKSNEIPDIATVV
Alpha-bungarotoxin (Bungarus multicinctus), sequence (P60615 whole entry, looked up): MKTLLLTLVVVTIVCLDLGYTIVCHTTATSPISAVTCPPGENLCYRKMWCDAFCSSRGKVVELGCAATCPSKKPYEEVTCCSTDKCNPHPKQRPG

As for `COC(=O)[C@]1(Cc2ccccc2N=[N+]=[N-])N=C(c2ccc(OCCCO)cc2)O[C@@H]1c1ccccc1N=[N+]=[N-]`, the composite z-score is -0.0688 in assay [1]; -0.0072 in [3]; -0.062 in assay [4]; -0.374 in assay [5]; -0.129 in [6]; -0.138 in [7]. Further, the composite z-score in assay [8] is -0.51; in assay [9] it was 0.412; in assay [10], 0.019; with Albumin (Bos taurus), 0.308; in [12] it was -0.0976; in [13], -0.148. Moreover, the composite z-score in assay [14] is 0.595; in assay [15] it was 0.794; in [16], 0.405; in the assay with Sam68 (KHDRBS1), -0.255; in assay [17], -0.153; in [18], 0.725. In assay [2], this compound gave a z-score of -3.52. Further, the composite Z-score in assay [11] is -0.47 (inactive).
On to `CCCN1C(=O)[C@]2(COC(c3ccc(OCCCO)cc3)=N2)Cc2ccccc21`, for which the composite z-score in assay [1] was 0.147; in assay [3], -0.196; in [4], 1.11; in assay [5], 0.599; in assay [6], -0.0462; in [7] it was 0.118. Also, the composite z-score is 0.705 in assay [8]; 0.39 in assay [9]; 1.03 in assay [10]; 0.0531 in the assay with Albumin (Bos taurus); -0.0026 in assay [12]; -0.0009 in [13]. Also, the composite z-score was 0.64 in assay [14]; 1.93 in assay [15]; -0.218 in [16]; 1.11 with Sam68 (KHDRBS1); -0.125 in assay [17]; 1.13 in assay [18]. Further, the z-score in assay [2] was found to be 0.0172. For the same compound, the composite Z-score in assay [11] is 0.305 (inactive).
In the case of `Cc1ccc(S[C@]2(C(=O)O)CC(=O)N(C3Cc4ccccc4C3)[C@@H]2c2ccc(CO)cc2I)cc1`, the composite z-score in assay [1] is -0.104; in assay [3], -0.67; in assay [4], -0.212; in assay [5], -0.196; in [6], -0.117; in assay [7], -0.156. In addition, the composite z-score in assay [8] is 0.22; in assay [9], 0.365; in [10], 0.835; with Albumin (Bos taurus), -0.133; in [12], -0.0725; in assay [13] it was -0.0799. The composite z-score in assay [14] is 0.675; in assay [15], 1.1; in assay [16] it was 0.672; with Sam68 (KHDRBS1), -0.0018; in assay [17], 0.0442; in assay [18], 0.181. In assay [2], the z-score is -0.517. Besides, in assay [11], the composite Z-score is -0.0549 (inactive).
With `N#Cc1ccc(NN2C(C(O)c3ccc([N+](=O)[O-])cc3)C=CC3C(=O)N(c4ccccc4)C(=O)C32)cc1` (stereo not given), the composite z-score in assay [1] worked out at 0.61; in assay [3] it was 0.0872; in [4], 0.971; in [5], 0.235; in assay [6], 0.119; in [7] it was 0.935. Further, the composite z-score is 1.18 in assay [8]; 0.818 in assay [9]; 0.752 in assay [10]; 0.552 with Albumin (Bos taurus); 0.0847 in assay [12]; 0.181 in [13]. For the same compound, the composite z-score in assay [14] worked out at 0.758; in [15], 2.75; in assay [16] it was 0.833; with Sam68 (KHDRBS1) it was 1.3; in [17], 0.0881; in assay [18] it was 0.647. Further, the z-score in [2] is 0.69. Further, the composite Z-score in assay [11] was 0.156 (inactive).
With `CCCCC=C[C@@H](NC(=O)c1ccco1)c1ccccc1`, the composite z-score is -0.244 in assay [1]; 0.0518 in [3]; 1.31 in [4]; 0.137 in assay [5]; 0.0151 in assay [6]; 0.356 in assay [7]. Further, the composite z-score in [8] was 0.531; in assay [9], -0.153; in assay [10], 1.18; with Albumin (Bos taurus), 0.844; in assay [12], -0.0947; in assay [13] it was -0.0419. The composite z-score in [14] is -0.406; in assay [15] it was 0.0455; in assay [16], -0.358; with Sam68 (KHDRBS1), -0.708; in assay [17], -0.134; in [18] it was 1.01. In assay [2], this compound gave a z-score of -0.502. Further, the composite Z-score in assay [11] was -0.474 (inactive).
For `COCCCNC(=O)[C@@]1(CCC(=O)OC(C)(C)C)N=C(c2ccc(OCCCO)cc2)O[C@H]1c1ccccc1CN=[N+]=[N-]`, the composite z-score was 1.49 in [1]; -0.139 in assay [3]; 1.39 in assay [4]; 0.854 in assay [5]; 0.112 in [6]; 0.0898 in assay [7]. The composite z-score turned out to be 1.36 in assay [8]; 2.28 in [9]; 2.19 in assay [10]; 0.642 in the assay with Albumin (Bos taurus); 0.433 in assay [12]; 0.0716 in [13]. Moreover, the composite z-score in [14] was 0.577; in assay [15] it was 3.34; in assay [16], 1.53; in the assay on Sam68 (KHDRBS1), 1.26; in assay [17] it was -0.105; in assay [18], 0.8. In assay [2], this compound yielded a z-score of 0.43. The composite Z-score in assay [11] is -0.371 (inactive).
